Source: PubChem BioAssay (NCI)
This is part of a sample that, as a whole, favours compounds with a hit. Of some 83,000 tested, about 20% had one in any assay.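 Activity criterion: percent growth below 10, measured after cells in 96-well plates were exposed to a single compound concentration for 48 hours.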 Unmarked numbers belong to inactive results. Active and inactive are the calls of the source.

What follows are molecules tested on NCI-H322M lung (assay: NCI-60 one-dose screen, 48 h (100 = growth as untreated, 0 = no growth, -100 = all killed)). Settings: 10 µM unless noted.

SMILES | growth
COc1ccc(/C(=C\c2cc(OC)c(OC)c(OC)c2)C(=O)N2CCNCC2)cc1 | 99.2%
O=c1c2sc3ncc(Cl)cc3c2nnn1-c1cccc(Cl)c1 | 56.8%
F | 46.4% [6.87 mM]
CC1=C(C(=O)Nc2ccc(F)cc2)C(c2ccc(C)cc2)C2=C(CC(C)(C)CC2=O)N1 (stereo not drawn) | 103%
CC[C@H](Nc1nc(N)nc(C2CC2)c1C#N)c1nc2cccc(NCc3ccc(C(=O)NO)cc3)c2c(=O)n1-c1ccccc1 | 21.3%
CC(C)N1CCN(c2ccncc2S(=O)(=O)N2CCN(C)CC2)CC1 | 123%
c1ccc(C(CC2=NCCCN2)c2ccccc2)cc1 | 99.7%
Clc1ccc2c(c1)-c1ccccc1C1=NCCN12 | 25.3%
O=C(C=P(c1ccccc1)(c1ccccc1)c1ccccc1)CCl | 10.3%
COc1cc(/C=C/C(=O)c2ccc(NC(=O)CSc3nnc(-c4ccc(Cl)cc4)n3-c3ccccc3)cc2)cc(OC)c1OC | 96.5%
OC(c1cc2cc(Cl)ccc2c2cc(C(F)(F)F)ccc12)C1CCCCN1 (stereo not drawn) | -42.7% (active)
Clc1cc(Br)ccc1-c1ccc(CNCC2CCNCC2)o1 | 60.2%
CN1CCN(Cc2ccc(NC(=O)c3cncc(C#Cc4ncc5cnccn45)c3)cc2C(F)(F)F)CC1 | 60.4%
CC1=C(C(=O)Nc2ccc(F)cc2)C(c2ccc(Cl)cc2)C2=C(CC(C)(C)CC2=O)N1 (stereo not drawn) | 102%
CCOC(=O)c1ccc(N(CCC(=O)O)C(C)=O)cc1 | 92.1%
O=c1[nH]c2cc(Cl)c(Cl)cc2o1 | 109%
CC(COC(=O)c1ccccc1)N1CC2CCC(C1)O2 (stereo not drawn) | 97.8%
CC[C@H](Nc1nc(C)nc(N)c1C#N)c1nc2cccc(NCc3ccc(C(=O)NO)cc3)c2c(=O)n1-c1ccccc1 | 24.5%
Cc1cc(NC(=O)C2c3ccccc3C(=O)N(CC(C)C)C2c2cccs2)no1 (stereo not drawn) | 107%

SMILES | growth
Clc1ccc2c(c1)-n1cccc1C(c1ccc3ccccc3c1)=NC2 | 122%
CCC1CCc2nc3sc(C(=O)Nc4cccc(F)c4)c(N)c3cc2C1 (stereo not drawn) | 87.8%
CCn1c(CN2CCN(Cc3ccccc3)CC2)nc2cc(NC(=O)c3cccs3)ccc21 | -69% (active)
CCN(CC)CCCNc1cccc2c(C)cc(OC)nc12 | 93.6%
COc1ccc(-c2cn(-c3cccc(C(=O)/C=C/c4ccc(O)c(OC)c4)c3)c(=O)[nH]2)cc1 | 64.8%
COc1ccc(/C=c2\c(=O)n(-c3ccccc3)c3nn4c(n23)=NNC42CCCCC2)cc1 | 96.3%
CCNC(=S)N(Cc1ccccc1)Cc1ccccc1 | 104%
CCCCCCCCCCCCCCCc1cc(O)ccc1[N+](=O)[O-] | 100%
COC1=CC(c2ccc[nH]2)=N/C1=C\c1[nH]c(C)c(C(=O)CCCCCCCCC(=O)O[C@H]2CC[C@H]3C4CCc5cc(O)ccc5C4CC[C@]23C)c1C (stereo partly drawn) | 51.5%
CCc1oc2ccccc2c1C(=O)c1cc(I)c(O)c(I)c1 | 98.3%
Cc1ccc(N=CNN=C(N)N)cc1 | 111%
CCCCN(CCCC)CCCN=c1nc2c(c(N)n1-c1ccccc1)c(=S)n(-c1ccccc1)c(=S)n2-c1ccccc1 | -57.8% (active)
[Ag].[Ag].[NH-]S(=O)(=O)c1ccc(N=Nc2cc(N=Nc3ccc(S([NH-])(=O)=O)cc3)c3c(NC(=O)C(Cl)Cl)cccc3c2OC(=O)C(Cl)Cl)cc1.[c-]1nccs1.[c-]1nccs1 | 97.2%
COc1cc(NCCCCC(C)N)c2nccc(C)c2c1 (stereo not drawn) | 79.8%
COC(=O)C(C)NC1=C(Cl)C(=O)C(NC(C)C(=O)OC)=C(Cl)C1=O (stereo not drawn) | 101%
COc1cc2nccc(Oc3ccc(NC(=O)C4(C(=O)Nc5ccc(F)cc5)CC4)cc3)c2cc1OC(=O)c1ccc(N)cc1 | 43%
O=C(NO)c1ccc(NCc2csc3ccccc23)cc1 | 85.7%
COc1ccc2[nH]c(O)c(/C=c3/ccc4c(c3)N=C(c3ccc(F)cc3)N=4)c2c1 | 49.4%
CCN(CC)CCCC(C)N/C(c1cccc(OC)c1)=c1\c(=O)[nH]n(-c2c3ccccc3nc3ccccc23)c(=O)\c1=C(/NC(C)CCCN(CC)CC)c1cccc(OC)c1 (stereo not drawn) | -37.7% (active)
